From PubChem BioAssay (NCI) come the findings set out here.

Some test systems named below: SR leukemia; OVCAR-8 ovarian; OVCAR-5 ovarian; OVCAR-4 ovarian; SK-OV-3 ovarian; IGROV1 ovarian; OVCAR-3 ovarian; HS 578T breast; NCI/ADR-RES ovarian; T-47D breast; BT-549 breast; MDA-MB-435 melanoma; SW-620 colon; MCF7 breast; HCT-116 colon; HCC-2998 colon; KM12 colon.
Common to all, as to assay: NCI-60 one-dose screen, 48 h (100 = growth as untreated, 0 = no growth, -100 = all killed)
Conditions in all cases: 10 µM unless noted

The panel holds about 83,000 compounds, 20% with a hit somewhere; the sample as a whole holds those more often.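 Step 1: grow cells in 96-well plates. Step 2: add test compound at a single concentration. Step 3: incubate 48 h. Step 4: record percent growth.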 Values without a mark were called inactive. Calls of active or inactive are those of the source. The calls were made as follows: active = growth percent below 10; inactive = the rest.

Regarding `N[C@@H](Cc1ccccc1)[C@@H](O)C(=O)NCc1ccc(F)cc1`, the growth with SR leukemia was 95.1%; in the assay on OVCAR-8 ovarian, 104%; in the assay with OVCAR-5 ovarian it was 98.7%; in the assay with OVCAR-4 ovarian, 103%; in the assay with SK-OV-3 ovarian it was 120%; in the assay on IGROV1 ovarian it was 107%. Besides, the growth is 117% in the assay with OVCAR-3 ovarian; 104% in the assay with HS 578T breast; 110% in the assay on NCI/ADR-RES ovarian; 113% in the assay with T-47D breast; 105% in the assay on BT-549 breast; 101% in the assay on MDA-MB-435 melanoma. Besides, the growth in the assay on SW-620 colon is 103%; with MCF7 breast, 94.9%; with HCT-116 colon, 96.1%; in the assay with HCC-2998 colon it was 113%; in the assay on KM12 colon, 102%.

In the case of `COc1ccc2sc3c(NCCCN(C)C)nc4ccccc4c3c(=O)c2c1`, the growth was -39.2% (active) with SR leukemia; 61.9% in the assay on OVCAR-8 ovarian; 89.8% in the assay on OVCAR-5 ovarian; -9.97% (active) in the assay with OVCAR-4 ovarian; 74.9% in the assay with SK-OV-3 ovarian; 54.2% in the assay with IGROV1 ovarian. In addition, the growth in the assay on OVCAR-3 ovarian was -18.5% (active); with HS 578T breast it was 73%; in the assay on NCI/ADR-RES ovarian, 55.7%; in the assay with T-47D breast, 93.6%; with BT-549 breast it was 69.4%; in the assay with MDA-MB-435 melanoma, -46.9% (active). In addition, the growth was -77.2% (active) in the assay on SW-620 colon; 41.5% in the assay with MCF7 breast; -88.7% (active) in the assay with HCT-116 colon; -90.8% (active) in the assay on HCC-2998 colon; -47.2% (active) in the assay with KM12 colon.

As to `CN(C)CCS(=O)(=O)Nc1cc(-c2ccc3ncc(C#N)c(Nc4ccc(F)c(Cl)c4)c3c2)cnc1Cl`, the growth was -12.5% (active) with SR leukemia; -10.8% (active) with OVCAR-8 ovarian; -43.8% (active) in the assay on OVCAR-5 ovarian; -5.26% (active) in the assay on OVCAR-4 ovarian; -35.1% (active) in the assay with SK-OV-3 ovarian; -43.3% (active) in the assay with IGROV1 ovarian. The growth is -59.8% (active) in the assay on OVCAR-3 ovarian; -10.5% (active) with HS 578T breast; 63.7% in the assay with NCI/ADR-RES ovarian; -30.5% (active) in the assay on T-47D breast; -60.2% (active) with BT-549 breast; -76.8% (active) in the assay with MDA-MB-435 melanoma. Further, the growth was -11.1% (active) in the assay on SW-620 colon; 0.35% (active) in the assay on MCF7 breast; -51.6% (active) with HCT-116 colon; -83.3% (active) in the assay with HCC-2998 colon; -25.4% (active) in the assay with KM12 colon.

Consider `O=C(N/N=C/[C@@H](O)[C@H](O)[C@H](O)CO)c1ccc(NC(=O)c2cccnc2)cc1`, for which the growth with SR leukemia was 95.7%; with OVCAR-8 ovarian, 105%; in the assay with OVCAR-5 ovarian it was 103%; in the assay on OVCAR-4 ovarian, 114%; with SK-OV-3 ovarian it was 99.1%; in the assay with IGROV1 ovarian, 109%. The growth in the assay on OVCAR-3 ovarian is 112%; with HS 578T breast, 104%; in the assay on NCI/ADR-RES ovarian it was 112%; in the assay with T-47D breast it was 96.1%; in the assay on BT-549 breast it was 99%; with MDA-MB-435 melanoma it was 104%. The growth is 98.9% in the assay on SW-620 colon; 92.6% with MCF7 breast; 103% in the assay with HCT-116 colon; 117% with HCC-2998 colon; 102% with KM12 colon.

On to `COc1ccc(/C=C(/C#N)n2nnc3cccc(F)c32)cc1`, for which the growth is 7.75% (active) with SR leukemia; 10.7% in the assay on OVCAR-8 ovarian; 19.7% with OVCAR-5 ovarian; 29.9% in the assay on OVCAR-4 ovarian; 29% in the assay on SK-OV-3 ovarian; 34.4% with IGROV1 ovarian. Also, the growth in the assay on OVCAR-3 ovarian is -18.6% (active); in the assay with HS 578T breast, -16.4% (active); in the assay on NCI/ADR-RES ovarian, -29.6% (active); with T-47D breast, 9.54% (active); with BT-549 breast, 20.3%; in the assay on MDA-MB-435 melanoma it was -56.4% (active). For the same molecule, the growth with SW-620 colon was 11.9%; in the assay with MCF7 breast, 17.1%; with HCT-116 colon, 10.1%; in the assay on HCC-2998 colon, 36%; in the assay on KM12 colon it was 5.54% (active).

For the molecule `NCCCNc1nc2ccc(Cl)cc2c2c(=O)c3cc(F)ccc3sc12`, the growth in the assay with SR leukemia was -27.4% (active); in the assay with OVCAR-8 ovarian, 57.3%; in the assay with OVCAR-5 ovarian, 83.5%; in the assay on OVCAR-4 ovarian, 11.3%; in the assay on SK-OV-3 ovarian it was 89.4%; with IGROV1 ovarian, 52.8%. Also, the growth in the assay with OVCAR-3 ovarian is 8.74% (active); in the assay on HS 578T breast, 65.9%; with NCI/ADR-RES ovarian, 65.9%; with T-47D breast, 76.3%; in the assay on BT-549 breast, 106%; with MDA-MB-435 melanoma it was 30.8%. In addition, the growth with SW-620 colon was -79% (active); in the assay on MCF7 breast it was 47.2%; in the assay with HCT-116 colon, -47.8% (active); in the assay with HCC-2998 colon, -40.8% (active); with KM12 colon it was 11.8%.

With `CN1CCN(CC(=O)N2c3cccc4cccc(c34)N(C(=O)CN3CCN(C)CC3)C2c2cn(-c3ccccc3)nc2-c2cccc([N+](=O)[O-])c2)CC1`, the growth with SR leukemia was -17.2% (active); in the assay on OVCAR-8 ovarian, -8.45% (active); in the assay with OVCAR-5 ovarian it was 20.5%; in the assay with OVCAR-4 ovarian, -21.8% (active); in the assay on SK-OV-3 ovarian it was -14.4% (active); in the assay on IGROV1 ovarian, 4.75% (active). Also, the growth with OVCAR-3 ovarian was -57.6% (active); in the assay with HS 578T breast, 28.6%; with NCI/ADR-RES ovarian, 72.4%; with T-47D breast, -75.8% (active); in the assay on BT-549 breast, 71.2%; with MDA-MB-435 melanoma, -42.6% (active). Besides, the growth with SW-620 colon is -26.4% (active); with MCF7 breast, -71.1% (active); in the assay with HCT-116 colon it was -58.2% (active); with HCC-2998 colon, -52.9% (active); with KM12 colon, 26%.

Turning to `O=c1c2cc(F)ccc2sc2c(NCCO)nc3ccccc3c12`, the growth is 88.9% in the assay with SR leukemia; 97.1% in the assay with OVCAR-8 ovarian; 108% with OVCAR-5 ovarian; 111% in the assay on OVCAR-4 ovarian; 109% with SK-OV-3 ovarian; 104% with IGROV1 ovarian. Besides, the growth is 121% with OVCAR-3 ovarian; 110% with HS 578T breast; 103% in the assay with NCI/ADR-RES ovarian; 93.1% with T-47D breast; 114% in the assay with BT-549 breast; 110% with MDA-MB-435 melanoma. Also, the growth with SW-620 colon is 103%; with MCF7 breast, 39.4%; in the assay on HCT-116 colon, 105%; with HCC-2998 colon, 116%; with KM12 colon it was 105%.

On to `NCCOc1ncccc1/C=C1\c2ccccc2-c2ccc(C(F)F)cc21`, for which the growth in the assay with SR leukemia was 2.72% (active); with OVCAR-8 ovarian it was 56.4%; in the assay on OVCAR-5 ovarian, 69.6%; in the assay with OVCAR-4 ovarian, 83.9%; with SK-OV-3 ovarian, 64.3%; in the assay on IGROV1 ovarian it was 32.5%. Further, the growth in the assay with OVCAR-3 ovarian was 76.2%; with HS 578T breast, 53.4%; with NCI/ADR-RES ovarian it was 57.4%; in the assay on T-47D breast it was 51.5%; in the assay on BT-549 breast it was 87.3%; in the assay with MDA-MB-435 melanoma, 82.3%. The growth was 38.4% in the assay with SW-620 colon; 21.6% in the assay with MCF7 breast; 42.1% with HCT-116 colon; 24.2% with HCC-2998 colon; 78.8% with KM12 colon.
